Source: PubChem
An excerpt weighted towards active compounds, which were near 3.1% of everything screened.
VDR inh: Inhibitors of the vitamin D receptor (VDR): qHTS. Vitamin D3 receptor (Homo sapiens), P11473. VDR-SRC2-3 peptide fluorescence polarization, 2 h. Potency, µM, inactives show max response, negative = inhibition, usual class: inhibitors. 0.93% of 400,000 active. AID 504847, 2011; further: potency means the concentration at half of the fitted maximal effect; on the % scale 0 is the no-effect control and ±100 the full control effect
Target sequence (P11473 whole entry, looked up): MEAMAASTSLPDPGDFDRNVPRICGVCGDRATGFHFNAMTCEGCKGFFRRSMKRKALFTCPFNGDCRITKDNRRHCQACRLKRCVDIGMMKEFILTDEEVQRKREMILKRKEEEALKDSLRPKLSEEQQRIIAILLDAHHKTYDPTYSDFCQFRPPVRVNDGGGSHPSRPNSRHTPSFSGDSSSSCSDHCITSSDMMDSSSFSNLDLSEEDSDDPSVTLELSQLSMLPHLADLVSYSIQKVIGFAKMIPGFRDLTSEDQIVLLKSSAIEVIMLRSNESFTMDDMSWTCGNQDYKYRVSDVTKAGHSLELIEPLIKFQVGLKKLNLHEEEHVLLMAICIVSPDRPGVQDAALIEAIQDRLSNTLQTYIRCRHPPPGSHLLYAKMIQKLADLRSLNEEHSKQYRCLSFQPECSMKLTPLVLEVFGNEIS
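Fluorescence polarization assay measuring small-molecule disruption of VDR binding to the coregulator peptide SRC2-3. Compounds were pin-transferred (23 nl) into the reagent mix and incubated 2 h at room temperature before reading.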
Vif-A3F inh: qHTS for Inhibitors of Vif-A3F Interactions: qHTS; HeLa A3F-eYFP + Vif (tagged APOBEC3F with the HIV-1 protein that degrades it), YFP fluorescence increase; Potency, µM (doses to about 46.1 µM), for the others: top-dose activity, negative = active; 0.2% of 390,000 active; AID 602313, 2012; further: potency means the concentration at half of the fitted maximal effect; % of control where 0% means no effect; nearly all actives have a fitted effect of over 65% in size
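HeLa cells stably expressing Vif plus C-terminally eYFP-tagged A3F were seeded, incubated overnight at 37 deg C, dosed with compound, incubated overnight again at 37 deg C. Yellow fluorescence (Ex 488/Em 500-530) reported blocked Vif-mediated A3F-eYFP degradation.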
PLK1 PBD block: qHTS for Inhibitors of PLK1-PDB (polo-like kinase 1 - polo-box domain): Primary Screen; 2.8% of 360,000 active; Plk1 PBD binding of FITC phosphopeptide, fluorescence polarization; AID 720504, 2013; Potency, µM, inactives show max response, negative = inhibition, actives largely listed as inhibitors; Serine/threonine-protein kinase PLK1 (Homo sapiens), P53350; further: potency means the concentration at half of the fitted maximal effect; series mostly up to about 57 µM; on the % scale 0 is the no-effect control and ±100 the full control effect; nearly all actives have a fitted effect of over 65% in size
TSHR antag: Antagonists of the Thyroid Stimulating Hormone Receptor: HTS campaign; activity change, negative = inhibition, % at 11.5 µM; Thyrotropin receptor (Homo sapiens), P16473; TSHR-expressing cells, TSH-stimulated cAMP HTRF, 2 h; hits give low values; 0.2% of 330,000 active;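 active means activity change below a set negative limit, meaning inhibition stronger than a set level, cut at about -70% in these data; inconclusive means activity change between two set negative limits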; further: on the % scale 0 is the no-effect control and ±100 the full control effect
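Competitive HTRF cAMP read-out (cryptate anti-cAMP antibody, cAMP-d2; 30 min, room temperature) in freshly harvested TSHR cells. Compounds added before TSH at EC80 (4nM final), followed by 2 hours' incubation at 37 deg C.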
Vif-APOBEC3G blk: qHTS for Inhibitors of Vif-A3G Interactions: qHTS; Potency, µM (highest dose often 46.1 µM), inactives show at the top dose activity, negative = active, actives largely listed as inhibitors; DNA dC->dU-editing enzyme APOBEC-3G (Homo sapiens), Q9HC16; 0.076% of 410,000 active; AID 602310, 2012; HeLa A3G-eYFP + Vif (tagged APOBEC3G with the HIV-1 protein that degrades it), YFP fluorescence, overnight; further: potency means the concentration at half of the fitted maximal effect; on the % scale 0 is the no-effect control and ±100 the full control effect; nearly all actives have a fitted effect of over 60% in size
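HeLa cells stably expressing Vif and C-terminally eYFP-tagged A3G, seeded overnight at 37 deg C, then exposed to compound by pintool overnight at 37 deg C. Rise in yellow fluorescence (Ex 488/Em 500-530, Acumen) marks blocked Vif-driven A3G degradation.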
Active calls of the source: *; u = inconclusive; x = no result shown; ! = not confirmed by another sample. Unless noted, the call rests on the fitted dose curve; in most records, active means well fitted curve in the direction sought with a large enough effect; inconclusive means small, poorly fitted or top-dose-only effect, or another doubt; inactive means no such curve, though single readings can be large; an effect the other way counts as inactive or inconclusive.

SMILES	VDR inh	Vif-A3F inh	PLK1 PBD block	TSHR antag	Vif-APOBEC3G blk
COC(=O)c1cc(Nc2nc3ccccc3nc2NS(=O)(=O)c2ccc(C)cc2)ccc1Cl	0%	11µM*	x	x	-7%
CCN(CC)/[N+]([O-])=N/Oc1ccc([N+](=O)[O-])cc1[N+](=O)[O-]	x	x	x	x	-1%
C/C(=N\Nc1nccnc1Cl)c1ccc(Cl)c(Cl)c1	-3%	25µM*	-15%	3	0%
Cc1cc(NS(=O)(=O)c2ccc(NC(=O)c3cc(-c4cccnc4)nc4ccc(Cl)cc34)cc2)no1	10%	1%	u	-2	0%
Cc1ccc(CNC(=O)c2nn(-c3ccc(Cl)cc3)nc2CO)cc1	2%	-6%	x	x	-7%
CCCCS(=O)(=O)c1oc(-c2ccc(F)cc2)nc1S(=O)(=O)c1ccc(C)cc1	u	3%	x	x	u
CN(C)C(=O)c1ccc(-c2ccc3ncnc(NC4CCNCC4)c3c2)cc1	-4%	x	x	x	x
CSc1ccccc1C(=O)C1CCCN(C(=O)c2cncs2)C1 (configuration not stated)	32µM*	-5%	13µM*	-6	-1%
CS(=O)(=O)c1ccccc1C(=O)Nc1ccc(-c2nc3ccccc3[nH]2)cc1	-3%	6%	-14%	13	3%
COCCNc1ccc(-c2nc(-c3ccccn3)no2)cc1[N+](=O)[O-]	2%	-12%	x	x	-1%
O=C(Nc1c(C(=O)c2ccc(F)cc2)oc2ccccc12)c1cc(-c2ccccc2)on1	-4%	-14%	x	x	-1%
O=S(=O)(c1ccccc1F)N1CCN(c2nc(-c3cccs3)nc3ccccc23)CC1	3%	x	x	x	2%
O=C(CN(C1CCCCC1)S(=O)(=O)c1ccc(F)cc1)NCC1CCCO1 (configuration not stated)	u	3%	30µM*	x	u
CN(C)c1ccc2cc(S(=O)(=O)O)cc(O)c2c1	50µM*	9%	u	x	-1%
COC(=O)c1ccc(CNC(=O)C2CCC(=O)N(CCc3ccccn3)C2)cc1 (configuration not stated)	x	-1%	-4%	x	2%
CCC1Sc2ccc(S(=O)(=O)CCC(=O)NCc3ccc(C)o3)cc2NC1=O (configuration not stated)	1%	-1%	u	2	-1%
COc1ccccc1Nc1nc(C)cs1	-13%	0%	17µM*!	0	-6%
CCOC(=O)c1c(N)n(-c2ccc(N)cc2)c2nc3ccccc3nc12	-24%	2%	27µM*	1	-1%
COc1ccc(C)cc1NC(=O)Cc1csc(NC(=O)Nc2ccccc2OC)n1	x	-3%	30µM*	x	-8%
CN(C)CC(CCC(CN(C)C)C(=O)c1ccccc1)C(=O)c1ccccc1 (configuration not stated)	45µM*	0%	13µM*	-21	u
O=C(NCc1ccc(OC(F)(F)F)cc1)c1cccc2c1C(=O)c1ccc(N3CCC(Cc4ccccc4)CC3)cc1S2(=O)=O	-22%	u	-18%	7	-9%
O=C1CC(c2ccco2)Cc2[nH]c(=O)c(C(=O)Nc3ccccc3)cc21 (configuration not stated)	x	x	x	x	3%
COc1ccc(-c2csc(NC(=O)c3ccccc3NS(=O)(=O)c3ccc(F)c(F)c3)n2)cc1	-6%	4%	21µM*	-88*	-7%
COc1ccccc1-c1cc(C(=O)NCCc2ccccc2)no1	-14%	-10%	27µM*	-21	u
O=C1CCCCC1c1cccc2ccccc12 (configuration not stated)	-17%	6%	-13%	-5	0%
SMILES	VDR inh	Vif-A3F inh	PLK1 PBD block	TSHR antag	Vif-APOBEC3G blk
Cc1cccc(NC(=O)Nc2c(C)n(C)n(-c3ccccc3)c2=O)c1	u	12%	24µM*	6	-16%
Cc1[nH]n(-c2ccccc2)c(=S)c1C=NCCCN=Cc1c(C)[nH]n(-c2ccccc2)c1=S	u	-17%	17µM*	33	-4%
COc1ccc(NC2=C(Cl)C(=O)N(c3ccccc3)C2=O)c(OC)c1	-9%	4%	u	-14	4%
Oc1ccccc1/C=N/n1cnn(Cc2ccccc2Cl)c1=S	u	2%	4.7µM*	0	-3%
OCC(O)CS (configuration not stated)	9%	x	x	x	x
Cc1ccc(Cc2c[nH]c(=S)s2)cc1	-15%	-5%	6.7µM*	0	0%
COc1cccc(CNc2nc(Cl)nc3nc[nH]c23)c1	9%	x	x	x	-2%
Fc1ccc(-c2ccnc(=S)[nH]2)cc1	u	-1%	9.5µM*	6	2%
CC(=O)c1cc(CC=C(C)C)c(O)cc1O	10%	-1%	30µM*	10	0%
O=c1nc(SCc2ccccc2Cl)nc(-c2ccc(Cl)cc2)[nH]1	-7%	-2%	u	-2	-2%
Cc1ccc(-n2c(O)c(C=Nc3ccc4c(c3)OCO4)c3ccccc3c2=O)cc1C	12%	u	-6%	4	-11%
CC(C)CC1=NN(C(=O)c2ccncc2)C(O)(C(F)(F)F)C1 (configuration not stated)	u	1%	24µM*	3	-1%
O=c1cc(-c2ccccc2)[nH]n1-c1ccccc1	6%	-13%	6%	x	0%
CN(C(=S)NC(=O)C12CC3CC(CC(C3)C1)C2)c1ccc(O)cc1	u	5%	34µM*	-23	0%
COc1cc(OC)c(NC(=O)Cc2c(C(=O)O)c(C)cn2C)cc1Cl	9%	5%	x	x	-4%
